From PMC12864922, “TDP-43 directly inhibits mRNA accumulation in neurites through modulation of mRNA stability”
In all, about 9,900 sequences were measured (“r (bound/input frequency ratio)”: median about 0.7, highest 2% from about 6.5 on). This is one part of a sample in which the highest values are shown more often than they occur.

B1: ENSMUSG00000004113.257|Cacna1b|213:217 (ssRNA)
RNA: GGGAGUUCUACAGUCCGACGAUCGCUUCGAUAUCCGCAUGCUAGAUGCUGAAGAGUGCAAAACGCUAGCAAAGAAGAGGCUGGGGUUAGAGGAAGAAGCCCGCACUGGCCGUGUUACAAGAAACUGGCAGGAAGGAAAUGGCCCUGGAACAGGCCAGGUGCCUAGAGCUAAGUCAGGCCCCUGGCUUAGCACUAGAAAAAAUAAAACCUCAUGGCUGCUUUGCAAAGGGAAAACCCAUGCUCAGGAAGGUGUUCACACACCACAGAUAGCUGGGAGGCCACGAGAGAAAGGUUGCACACAGACCUCUUGCGGUCGCACUAGUGUGGAAUUCUCGGGUGUCAAGG
B2: ENSMUSG00000028439.88|Fam219a (ssRNA)
RNA: GGGAGUUCUACAGUCCGACGAUCGCUUCGAUAUCCGCAUGCUAGGAAAGGGGUUUUGAGAAGAAAAGGAUCCAAGCAAUGGGGGCAGUUCUCACACCUCAGAGCCCCUCUCCCCAAACCCUGUGCCAGCCCAUAUACCUAUUUGUGUUUUCCCCUCAUCUCCAGAUGGGAAGCCUGGCAGCGCUGUCCAAAGGGAUACUGUCUCUCCAUUAGAUAACUCCUUCCACUGUCUCCCUCCCCCGCUUUCUUACUUUCUGAGGGUUGGGAAGGUAAGAUGGGCCUUAGAGAGAAGCCAGGUUUGGGGCUCUUGCGGUCGCACUAGUGUGGAAUUCUCGGGUGUCAAGG
B3: ENSMUSG00000031028.91|Tub (ssRNA)
RNA: GGGAGUUCUACAGUCCGACGAUCGCUUCGAUAUCCGCAUGCUACAAGCUGUAUGUAGAAAAAGCUCUGGUGGUCAGCAGAAAGCACUCCCACUUCAAAAGGGCCCAUUAGGCCCAAAGGGGGUUAGGAGUGGUAGGGAUAGGUGCGUGGCAGGUCCCUGCUAGGAUUGCAGGGGCCUGGCCAUGUGUAUUAGCUGGAGGCUUAGAAUGCUAGCUCAUUUGUUGCUACAGAUUUGCCCAGUGCUUGCACACGUAAGAACCCAGCUCUCAAGGCCAAAUAUCUGAGUGGAUGGGGAUGAUAGGAGCUCUUGCGGUCGCACUAGUGUGGAAUUCUCGGGUGUCAAGG
B4: ENSMUSG00000031028.31|Tub|122:126 (ssRNA)
RNA: GGGAGUUCUACAGUCCGACGAUCGCUUCGAUAUCCGCAUGCUACUGCCUGCCAAGACAGCCCUGCCUACCCUCUGUUCAUAGGCCCUCUAUGGGCUUUCUGGCCUUACCAACCAGAGACUGGCUGCUCUGCCUCUGCUGCUGAAGCAGGGGGGACAGCAAAUGGCAUACACAGGAGAAGAAUAUUUCUGUGCCCCAAGGUCAACACACAUGCCCAGUCCUGGGUCAGUCCCCUGCUGCAGUGGUGUUAUCACACCGGAAAGCCUCUUCACCUGGAGGUACAGAGGGAGAGGAAGCACAAGCCUCUCUUGCGGUCGCACUAGUGUGGAAUUCUCGGGUGUCAAGG

Each binder was assayed against TDP-43 (Homo sapiens, UniProt Q13148 1-414) (assay: RNA Bind-n-Seq with designed 260-mer pool; 25 mM Tris-HCl, 150 mM KCl, 3 mM MgCl2, BSA (printed 500 mg/mL), 20 units/mL SUPERase IN; pH not stated; 500 nM RNA pool, 1 h, 4 C; TDP-43 5, 50, 500 nM; high values mean tight binding). Settings: protein: recombinant; tags: SBP (GST cleaved off with PreScission; pGEX-GST-SBP).
Outline: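 An in vitro-transcribed pool of 260-nt 3′ UTR oligos (500 nM) was incubated for 1 h at 4 °C with recombinant SBP-tagged TDP-43 at 5, 50 or 500 nM held on streptavidin beads. The buffer contained 25 mM Tris-HCl, 150 mM KCl, 3 mM MgCl2, BSA and SUPERase IN. Biotin-eluted bound RNA was sequenced, and binding, R, is each oligo's normalized read abundance in the bound sample over that in input.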

TDP-43, sequence (Q13148 whole entry): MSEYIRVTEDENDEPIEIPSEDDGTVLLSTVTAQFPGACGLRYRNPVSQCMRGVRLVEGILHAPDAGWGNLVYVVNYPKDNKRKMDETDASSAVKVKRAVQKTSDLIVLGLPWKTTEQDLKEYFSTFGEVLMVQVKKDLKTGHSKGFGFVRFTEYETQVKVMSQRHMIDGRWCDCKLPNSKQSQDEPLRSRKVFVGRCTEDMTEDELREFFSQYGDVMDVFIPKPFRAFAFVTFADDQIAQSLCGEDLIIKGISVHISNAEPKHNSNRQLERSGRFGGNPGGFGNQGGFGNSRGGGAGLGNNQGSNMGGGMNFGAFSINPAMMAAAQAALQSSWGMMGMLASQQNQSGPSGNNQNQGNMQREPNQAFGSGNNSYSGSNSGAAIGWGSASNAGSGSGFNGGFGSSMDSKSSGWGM

Point of comparison: B2, binding signal 0.765 R (bound/input frequency ratio). Against it:
- B1 — lower, 0.718 R (bound/input frequency ratio)
- B3 — higher, 5.97 R (bound/input frequency ratio)
- B4 — lower, 0.475 R (bound/input frequency ratio)
